RORg inh = inhibitors of mouse ROR gamma transcriptional activity; Drosophila S2 Gal4-RORgamma UAS-luciferase reporter, 20 h; Potency, µM (titrated, usually from 53.6 µM), for inactives: at the top dose activity change, negative = inhibition, hits mostly inhibitors; 310,000 tested, 5.4% active; further: on the % scale 0 is the no-effect control and ±100 the full control effect; nearly all actives have a fitted effect of over 60% in size
Target sequence (P51450 whole entry, looked up, the tested form may be a part): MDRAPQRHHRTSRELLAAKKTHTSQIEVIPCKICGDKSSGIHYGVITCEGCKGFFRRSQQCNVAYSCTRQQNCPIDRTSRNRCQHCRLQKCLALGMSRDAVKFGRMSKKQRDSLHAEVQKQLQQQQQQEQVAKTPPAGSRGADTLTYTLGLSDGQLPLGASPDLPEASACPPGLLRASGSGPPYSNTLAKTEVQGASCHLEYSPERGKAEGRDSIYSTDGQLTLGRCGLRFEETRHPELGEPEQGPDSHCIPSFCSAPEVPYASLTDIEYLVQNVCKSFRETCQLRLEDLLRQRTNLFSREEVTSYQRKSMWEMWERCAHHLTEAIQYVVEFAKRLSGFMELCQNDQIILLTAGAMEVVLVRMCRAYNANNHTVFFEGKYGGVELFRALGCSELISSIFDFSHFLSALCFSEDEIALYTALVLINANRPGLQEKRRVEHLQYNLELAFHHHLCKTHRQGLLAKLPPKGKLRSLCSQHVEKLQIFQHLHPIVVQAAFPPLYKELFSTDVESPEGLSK
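Drosophila Schneider cells stably carrying a metallothionein-driven Gal4 DBD–ROR gamma fusion and a UAS-Photinus luciferase reporter were exposed to compound for 1 hr, then induced with copper sulfate (700 uM final) for 20 hr at ambient temperature before luminescence reading.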
HepG2 tox-1 = HepG2 cytotoxicity, counter-screen for TGF-b inhibitors; HepG2 CAGA-GFP viability, ATP luminescence, 18 h; Potency, µM (top dose mostly 46.1 µM), inactives show at the top dose activity change, negative = cytotoxicity, usual class: cytotoxic; 410,000 tested, 0.76% active; AID 588856
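HepG2 CAGA-GFP cells (1000/well, DMEM with 1% FBS) received compound, then TGF-beta at 500 pg/mL final, and were incubated 18 hours at 37 degrees C. Viability was read by CellTiter-Glo luminescence. Media-only wells were set as complete cell-killing and DMSO as no toxicity.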
TGFb SMAD3 inh = inhibitors of TGF-b signaling; HepG2 CAGA-GFP TGF-b/SMAD3 reporter, GFP fluorescence, 18 h; TGF-beta stimulated, 500 pg/mL final; 410,000 tested, 1.2% active; Potency, µM (titrated, usually from 46.1 µM), for inactives: top-dose activity, negative = inhibition, actives largely listed as inhibitors; further: on the % scale 0 is the no-effect control and ±100 the full control effect; nearly all actives have a fitted effect of over 65% in size
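Cell-based qHTS in HEPG2 carrying a CAGA-GFP Smad reporter; compounds added before 500 pg/mL final TGF-beta, 18 h incubation at 37 degrees C, GFP fluorescence quantified per cell by imaging cytometry.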
ATXN2 expr inh = ATXN2 expression inhibition. HEK-293 ATXN2-luciferase reporter, luminescence, 24 h. Potency, µM (doses to about 57 µM), without a hit: top-dose activity change, negative = inhibition, hits mostly inhibitors. 360,000 tested, 0.72% active. AID 1745845; further: on the % scale 0 is the no-effect control and ±100 the full control effect; nearly all actives have a fitted effect of over 55% in size
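ATXN2-luciferase reporter cells (luciferase flanked by upstream and downstream ATXN2 gene portions) were treated 24 h at 37 °C with compounds at up to 57 uM. SteadyGlo luminescence gave expression; GF-AFC fluorescence gave viability.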
Gal4-VP16 FLuc = counter-screen for ROR gamma inhibitors: Gal4-VP16 reporter | AID 2546 | Potency, µM (top dose mostly 53.6 µM), inactives show at the top dose activity, negative = inhibition, usual class: inhibitors | Drosophila S2 Gal4-VP16 UAS-luciferase, luminescence, 20 h | 310,000 tested, 3.5% active;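 further: Gal4-VP16 expression switched on by copper sulfate through the metallothionein promoter; on the % scale 0 is the no-effect control and ±100 the full control effect; nearly all actives have a fitted effect of over 50% in size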
S2 tox = viability counter-screen for ATXN expression inhibitors; Potency, µM (top dose mostly 56.7 µM), most hits filed as cytotoxic; AID 651635; 400,000 tested, 0.49% active; S2 cells (HEK-293 line with an ATXN2-luciferase reporter) viability, CellTiter-Fluor protease fluorescence, 24 h; further: nearly all actives have a fitted effect of over 40% in size
TGFb confirm = confirmation of TGF-b signaling inhibitors in HepG2 reporter cells. 1,600 tested, 63% active. shares compounds with TGFb SMAD3 inh. HepG2 CAGA-GFP TGF-b reporter, GFP fluorescence, 18 h; cells stimulated with TGF-beta, 500 pg/mL. Potency, µM (titrated, usually from 46.1 µM), without a hit: top-dose activity, negative = inhibition, hits mostly inhibitors; further: on the % scale 0 is the no-effect control and ±100 the full control effect; nearly all actives have a fitted effect of over 65% in size
HepG2 tox-2 = toxic to HepG2 cells in TGF-b counterscreen. shares compounds with TGFb SMAD3 inh. Potency, µM (titrated, usually from 46.1 µM), without a hit: at the top dose activity, negative = cytotoxicity, actives largely listed as inhibitors. 1,600 tested, 27% active. AID 720535. HepG2 CAGA-GFP viability, ATP luminescence, 18 h; cells stimulated with TGF-beta, 500 pg/mL; further: on the % scale 0 is the no-effect control and ±100 the full control effect; nearly all actives have a fitted effect of over 70% in size
TGFb CCL64 inh = blocks TGF-b signaling in CCL64 reporter cells; 1,600 tested, 41% active; shares compounds with TGFb SMAD3 inh; CCL64 CAGA-GFP reporter, TGF-b stimulated, GFP fluorescence, 18 h; Potency, µM (series often up to 46.1 µM), for inactives: at the top dose activity, negative = inhibition, hits mostly inhibitors; further: nearly all actives have a fitted effect of over 65% in size
TGFb COP inh = validation of TGF-b inhibitors in HepG2 COP promoter reporter; shares compounds with TGFb SMAD3 inh; HepG2 COP-GFP TGF-b reporter, GFP fluorescence, 18 h; cells stimulated by added recombinant TGF-beta; Potency, µM (series often up to 46.1 µM), inactives show top-dose activity, negative = inhibition, hits mostly inhibitors; 1,600 tested, 3% active; further: nearly all actives have a fitted effect of over 70% in size
Active calls of the source: *; i = inactive; ? = inconclusive; . = no result shown; [ ] = remark or other dose. Sampled rows, rich in hits. Any-hit rate of the full collection: about 6.3%. The call rests on the fitted dose curve; in most records, active means well fitted curve in the direction sought with a large enough effect; inconclusive means small, poorly fitted or top-dose-only effect, or another doubt; inactive means no such curve, though single readings can be large; an effect the other way counts as inactive or inconclusive. Potency means the concentration at half of the fitted maximal effect.

SMILES	RORg inh	HepG2 tox-1	TGFb SMAD3 inh	ATXN2 expr inh	Gal4-VP16 FLuc	S2 tox	TGFb confirm	HepG2 tox-2	TGFb CCL64 inh	TGFb COP inh
Cc1cc(Nc2ccc(F)cc2)n2c(nc3ccccc32)c1C#N	.	-1%	-10%	1%	.	.	.	.	.	.
Cc1cc(C)c(OCC(=O)Nc2nc(-c3ccccn3)cs2)c(C)c1	2.8µM*	-35%	10µM*	?	?	?	?	-29%	?	31%
O=C(CN1CCC(C(=O)c2ccc(F)cc2)CC1)Nc1ccccc1	38%	-25%	?	-11%	?	i	.	.	.	.
Cc1ccccc1C(=O)N1CCc2c(cnc(C)c2CNC(=O)c2ccc3c(c2)OCO3)C1	.	.	.	.	.	i	.	.	.	.
O=C1CC(Sc2ncccn2)C(=O)N1c1ccccc1 (configuration not stated)	?	-3%	-9%	-3%	-2%	i	.	.	.	.
COc1ccc(-c2cc(-c3ccccc3O)[nH]n2)cc1	6.3µM*	-14%	10µM*	116%	16µM*	i	?	?	?	44%
O=C(CC1NCCC[C@H]1O)Cn1cnc2cc(Br)c(Cl)cc2c1=O (some centres not stated)	0%	.	.	.	6%	.	.	.	.	.
CCCCn1c(NC(=O)c2ccccc2Cl)c(C#N)c2nc3ccccc3nc21	13%	-59%	?	?	?	i	.	.	.	.
C=CCC[C@@H](Cc1ccc(F)cc1)C(=O)OC[C@@H](NC(=O)[C@@H](CC=C)CC(=O)N(CCO)Cc1ccccc1)c1ccccc1	.	-20%	11µM*	?	.	?	15µM*	-25%	?	-7%
O=C(Nc1ccc(Br)cc1)c1cccc(S(=O)(=O)Nc2cnc3ccccc3c2)c1	?	-27%	13µM*	-17%	?	i	8.2µM*	?	23µM*	92%
CO[C@@H](C(C)C)[C@@H](C)[C@@H]1OC(=O)C[C@@H]1O	31%[10 µM]	.	.	.	8%[10 µM]	.	.	.	.	.
O=C(NCC(c1ccco1)N1CCc2ccccc21)C(=O)Nc1ccc(F)cc1F (configuration not stated)	.	9%	?	-14%	.	?	13µM*	0%	12µM*	-2%
CCc1ccc(NC(=O)COc2ccc(/C=C(/C#N)c3nc4ccccc4[nH]3)cc2OC)cc1	2.8µM*	-82%	2.2µM*	4.5µM*	3.2µM*	.	?	?	14%	0%
COc1cccc(-c2ccc(O)c(CNC(c3ccccc3)c3ccc(Cl)cc3)c2)n1 (configuration not stated)	.	.	.	.	.	i	.	.	.	.

From PubChem BioAssay
